Assay [1] can be described thus: A CellTox Green Cytotoxicity Assay to monitor cytotoxicity in HepG2 cells - 8 hour (AID 1224890). Note: nearly all actives have a fitted effect of over 45% in size. The gist of the method:
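Measurements at 0, 8, 16, 24, 32 and 40 h of treatment captured CellTox Green fluorescence in HepG2 cells that had been co-plated with reagent and preincubated 5 h at 37 C/5% CO2.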

The nature of assay [2]: qHTS assay to identify small molecule antagonists of the estrogen receptor alpha (ER-alpha) signaling pathway using the BG1 cell line in the presence of 0.1 nM 17-beta-estradiol - cell viability counter screen (AID 1259241). Note: nearly all actives have a fitted effect of over 40% in size. The gist of the method: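 In this screen, hormone-deprived VM7Luc4E2 cells were seeded at 4,000 per well, dosed with compound and 0.1 nM estradiol final, and incubated 22 hr at 37C and 5% CO2; fluorogenic live-cell protease signal reported viability.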

The nature of assay [3]: qHTS assay to identify small molecule antagonists of the androgen receptor (AR) signaling pathway using the MDA cell line in the presence of 0.5 nM R1881 - cell viability counter screen (AID 1259242). Note: nearly all actives have a fitted effect of over 45% in size. The gist of the method: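 Concentration-response screen of compounds for toxicity in MDA-kb2 reporter cells: 16 hr at 37C with 0.5 nM R1881, endpoint live-cell protease fluorescence measured in the reporter wells.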
(In general: Quantitative high-throughput screening tests each substance at several concentrations.)

For assay [4], the target named is Estrogen receptor (Homo sapiens) (UniProt P03372). The assay can be described thus: qHTS assay to identify small molecule antagonists of the estrogen receptor alpha (ER-alpha) signaling pathway using the BG1 cell line in the presence of 0.1 nM 17-beta-estradiol (AID 1259244). Note: nearly all actives have a fitted effect of over 50% in size. The gist of the method:
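Compounds were tested against 0.1 nM (final) 17beta-estradiol in VM7Luc4E2 cells, which express full-length ER-alpha and an ERE-luciferase reporter; luminescence was recorded following 22 h exposure.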

Assay [5] can be described thus: qHTS assay to identify small molecule agonists of the sonic hedgehog signaling (Shh) pathway - cell viability counter screen (AID 1259366). Note: nearly all actives have a fitted effect of over 50% in size. Note: potency is the fitted concentration of half-maximal effect. The gist of the method: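 In quantitative high-throughput format, 3T3 Gli1-Luc cells were exposed to compounds for 24hr and multiplexed for viability using CellTiter-Fluor, incubated 1hr at 37C before the fluorescence read.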

Assay [6] is described as follows: qHTS assay to identify small molecule antagonists of the sonic hedgehog signaling (Shh) pathway - cell viability counter screen (AID 1259367). Note: nearly all actives have a fitted effect of over 55% in size. Note: potency is the fitted concentration of half-maximal effect. The gist of the method: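 Conditioned medium drove Shh signaling in 3T3 Gli1-Luc cells exposed to compounds at 37C and 5% CO2. Viability was determined from CellTiter-Fluor fluorescence, with reagent incubated 1 hr after 23 hr of treatment.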

Assay [7] in a line: qHTS assay to identify small molecule HDAC inhibitors (AID 1259364).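 Note: wild-type HCT-116 cells with endogenous class I/II HDAC activity; top concentration of the series differs between compounds; nearly all actives have a fitted effect of over 45% in size.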 The gist of the method:
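Screening used wild-type human colon HCT-116 cells incubated overnight, dosed with compounds for 2 hours, and assayed with a homogeneous luminogenic HDAC I/II reagent for 30 minutes at room temperature.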

A short description of assay [8]: qHTS assay to identify small molecule phospholipidosis (PLD) inducers (AID 1259344; active = well fitted curve in the direction sought with a large enough effect; an effect the other way counts as inactive or inconclusive). The gist of the method:
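After 4 h attachment on collagen I, HepG2 cells were dosed with compound alongside LipidTOX Red, kept 24 h at 37 C, fixed, and imaged for lamellar phospholipid pits.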

Assay [9] is described as follows: qHTS assay to identify small molecule HDAC inhibitors - cell viability counter screen (AID 1259365). Note: series mostly up to about 92 µM; nearly all actives have a fitted effect of over 50% in size. The gist of the method:
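Measured quantity is CellTiter-Glo luminescence from wild-type HCT-116 cells after compound incubation of 2hr at 37C, 5% CO2; reagent developed 30min at room temperature.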

A number with no mark means an inactive call. Results filed as inconclusive are left out. Calls of active or inactive are those of the source. Unless noted, calls come from the whole dose curve; as a rule, active = well fitted curve in the direction sought with a large enough effect in the repeat runs; inconclusive = weak or mixed curves; inactive = no such curve, though single readings can be large; an effect the other way counts as inactive or inconclusive.
% is set by controls: 0 for no effect and ±100 for the full control effect.

Sequence of Estrogen receptor (Homo sapiens) (P03372 whole entry, looked up): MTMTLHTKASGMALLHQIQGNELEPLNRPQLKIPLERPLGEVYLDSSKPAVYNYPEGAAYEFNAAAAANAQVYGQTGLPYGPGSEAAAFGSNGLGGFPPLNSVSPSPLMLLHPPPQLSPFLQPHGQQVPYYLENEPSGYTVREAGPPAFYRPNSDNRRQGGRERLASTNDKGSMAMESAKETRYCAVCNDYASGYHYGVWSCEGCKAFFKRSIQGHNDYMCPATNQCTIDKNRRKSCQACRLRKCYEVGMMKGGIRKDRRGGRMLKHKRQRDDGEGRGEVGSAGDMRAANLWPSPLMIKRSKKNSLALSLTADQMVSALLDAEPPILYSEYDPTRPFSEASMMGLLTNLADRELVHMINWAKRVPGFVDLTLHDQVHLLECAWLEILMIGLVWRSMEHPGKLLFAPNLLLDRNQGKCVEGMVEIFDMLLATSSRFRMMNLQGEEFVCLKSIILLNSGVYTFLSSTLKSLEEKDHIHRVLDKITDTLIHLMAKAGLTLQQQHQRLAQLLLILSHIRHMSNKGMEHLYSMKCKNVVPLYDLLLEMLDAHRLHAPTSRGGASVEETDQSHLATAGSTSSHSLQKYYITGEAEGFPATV

Regarding `CCCCCCCCCCCC[N+](C)(C)CC(=O)[O-]`, the Potency result in [1], in assay [2], in assay [3], in assay [4], in [5] and in assay [6] was “inactive” throughout.

In the case of `OC/C(Br)=C(\Br)CO`, the Potency entry in [1], in assay [2], in [3], in [4], in [7] and in [5] was “inactive” in each case. In addition, in [6], the Potency entry was “inactive”.

Regarding `Cc1nc2ccccc2s1`, the Potency entry in assay [1], in [2], in [3], in assay [4], in assay [7] and in assay [5] was “inactive” in each case. For the same compound, the Potency result in [6] is “inactive”.

For `CCCCC1C(=O)N(c2ccccc2)N(c2ccc(O)cc2)C1=O` (stereo not drawn), the Potency entry in assay [1], in [2] and in assay [3] was “inactive” each time. Moreover, the call in assay [8] was inactive. For the same compound, the figures for the Potency in [5] and in assay [6] were 13.3 µM (active) and 16.8 µM (active), respectively.

For the compound `CC1CC(O)CC(C)(C)C1` (stereo not drawn), the Potency result in [1], in assay [2], in [3], in assay [7], in [5] and in assay [6] was “inactive” in each case. Moreover, in [8], the compound was called inactive.

As to `COCCOC(=O)C1=C(C)NC(C)=C(C(=O)OC/C=C/c2ccccc2)C1c1cccc([N+](=O)[O-])c1` (stereo not drawn), the Potency result in assay [1], in [2], in assay [3], in assay [7], in assay [9] and in assay [6] was “inactive” in each case. The compound was classed as inactive in assay [8].

`CCC(=O)Oc1ccc(/C(CC)=C(\CC)c2ccc(OC(=O)CC)cc2)cc1`: the Potency result in [1], in assay [2], in assay [3], in assay [7], in [9] and in assay [5] was “inactive” in each case.

For `C[N+]1(C)CCC(=C(c2ccccc2)c2ccccc2)CC1`, the Potency entry in assay [1], in assay [2], in [3], in assay [7], in assay [9] and in assay [5] was “inactive” each time. Besides, the call in [8] was inactive.

On to `CCCCCCCCCCCC[N+](C)(C)CCCS(=O)(=O)[O-]`, for which the Potency entry in assay [1], in assay [2], in assay [3], in assay [4], in [7] and in assay [5] was “inactive” each time. For the same compound, in assay [6], the Potency entry is “inactive”.

With `Nc1nc(Cl)nc2c1ncn2[C@@H]1O[C@H](CO)[C@@H](O)[C@@H]1F`, the Potency entry in assay [1], in [2], in assay [3], in [7], in assay [9] and in [5] was “inactive” in each case. In addition, the Potency entry in assay [6] is “inactive”. Also, in assay [8], the result was inactive.

As to `c1ccc(COCc2ccccc2)cc1`, the Potency result in [1], in assay [2], in [3], in assay [4], in assay [5] and in [6] was “inactive” in each case.

As to `CCCc1c(OCCCOc2ccc(OCC(=O)O)cc2)ccc(C(C)=O)c1O`, the Potency result in assay [1], in assay [2], in assay [3], in [4], in assay [7] and in assay [5] was “inactive” throughout. For the same compound, in [6], the Potency entry was “inactive”.

As to `CC1=C(/C=C/C(C)=C\C=C\C(C)=C\C(=O)O)C(C)(C)CCC1`, the Potency result in assay [1], in assay [2], in [3], in [7] and in assay [9] was “inactive” throughout.

Consider `CCCOCCOCCO`, for which the Potency result in assay [1], in [2], in assay [3], in assay [4], in assay [5] and in assay [6] was “inactive” in each case.

With `Nc1ccc(S(=O)(=O)O)c(N)c1`, the Potency entry in assay [1], in assay [2], in assay [3], in assay [4], in assay [9] and in [5] was “inactive” each time. In addition, the Potency entry in assay [6] was “inactive”.

Regarding `Cc1cc(OI)c(C(C)C)cc1-c1cc(C(C)C)c(OI)cc1C`, the Potency entry in assay [1], in [2], in [3], in assay [7], in assay [9] and in assay [5] was “inactive” throughout. The result in assay [8] was inactive.

As for `Cc1ccc(S(=O)(=O)NC2CCCCC2)cc1`, the Potency result in [1], in assay [2], in [3], in assay [4], in assay [7] and in assay [5] was “inactive” each time. For the same compound, the Potency result in assay [6] was “inactive”.

With `C=CCCCCCCCCCCCCCCCC`, in assay [1], the cytotoxicity increase was -16.6% [at 6.97 µM]. Besides, in assay [2], the activity change, negative = cytotoxicity was 0.274% [at 8.39 µM]. Also, the viability change, negative = cytotoxic is 2.55% [at 8.39 µM] in [3], 4.48% [at 8.39 µM] in [5] and 0.663% [at 8.39 µM] in assay [6]. The activity change, negative = inhibition is 11.9% [at 8.39 µM] in assay [4] and 2.22% [at 8.39 µM] in assay [7].

With `C=CCOC(=O)/C=C\C(=O)OCC=C`, the Potency result in assay [1], in [2], in [3], in assay [4], in assay [7] and in assay [5] was “inactive” each time. In [6], the Potency result is “inactive”.

Turning to `CCOC(=O)c1ccccc1C`, the Potency result in assay [1], in assay [2], in [3], in assay [4], in assay [9] and in assay [5] was “inactive” in each case. For the same compound, the Potency result in assay [6] was “inactive”.

As for `O=C(CCCN1CCC(O)(c2ccc(Br)cc2)CC1)c1ccc(F)cc1`, the Potency result in assay [1], in assay [2], in assay [3], in [4], in [9] and in [5] was “inactive” throughout. Also, the Potency result in assay [6] was “inactive”.

For `CCN(CC)CCNC(=O)c1ccc(NC(C)=O)cc1`, the Potency result in assay [1], in assay [2], in assay [4], in assay [9], in [5] and in assay [6] was “inactive” in each case. In addition, the result in assay [8] was inactive.

(Values after PubChem BioAssay (Tox21).)
